Among all 63,000 compounds or so, about 1,100 (1.7%) were called active. The sample as a whole holds a higher share of actives than the screen did. Entries with a potency or affinity are not part of this list. Values without a mark were called inactive. Cut-off read from the data, not from the text of the source: active = cytotoxicity above about 50%; inactive = the rest.

The assay in a line: HPDE-C7 pancreatic duct cell viability loss – fluorescence, HTS (AID 430).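 Note: cells exposed to compound for 48 hours before viability readout; 0% = vehicle and 100% = reference cytotoxic drug.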 The conditions noted are these: HPDE-C7 pancreatic duct cells viability, at 10 µM, hits give high values.
As for `O=C(CCSc1ccccc1)N1CCOCC1`, the cytotoxicity was 2.9%.

Turning to `Cc1ccc2c(c1)[nH]c1c(N3CCN(Cc4ccc5c(c4)OCO5)CC3)ncnc12`, the cytotoxicity was -17.1%.

As for `COc1ccc2noc3c2c1C(=O)c1ccccc1-3`, the cytotoxicity was 45.8%.

Take `C=CCn1c(=O)c(C(=O)Nc2ccccc2O)c(O)c2ccccc21`: the cytotoxicity was -18%.

On to `O=C(Cc1cccs1)Nc1nc2ccccc2s1`, for which the cytotoxicity was 0.1%.

Consider `CC1Cc2ccccc2N1C(=O)CSc1ncccc1C(=O)O` (stereo unspecified), for which the cytotoxicity was -4.3%.

For `CCN1CCN(C(=O)c2nn(-c3ccc(OC)cc3)c(=O)c3c2c2ccccc2n3C)CC1`, the cytotoxicity is -10.7%.

Regarding `Cc1ccccc1-n1c(C)nc2ccccc21`, the cytotoxicity was -11.6%.

With `COCc1nnc(NC(=O)c2ccc(S(=O)(=O)N3CCCCCC3)cc2)o1`, the cytotoxicity is 3.2%.

On to `COc1cc(C(=O)N2CCN(C(=O)c3ccccc3)CC2)cc(OC)c1OC`, for which the cytotoxicity is -2.2%.

In the case of `COc1ccc(OCC(=O)Nc2ccc3c(c2)nc(CCN2CCOCC2)n3C)cc1`, the cytotoxicity is 10.7%.

Regarding `COc1ccc(/C=N/n2cnnc2SCCO)cc1OC`, the cytotoxicity was -14.1%.

`Cc1ccc2oc(-c3ccc(NC(=O)c4ccc5c(c4)OCO5)cc3)nc2c1`: the cytotoxicity is 71.1% (active).

For the compound `COc1ccc(NC(=O)c2ccc(CN3CCN(c4ccccc4)CC3)cc2)cc1OC`, the cytotoxicity was -17.4%.

For `O=C(O)c1ccc(N2CCCCC2)cc1`, the cytotoxicity was -6.8%.

With `Cc1ccc(C2CC(=O)NC(SCC(=O)OCc3ccccc3)=C2C#N)o1` (stereo unspecified), the cytotoxicity is 59.6% (active).

Take `Cc1nc(N)c(C#N)c(-c2ccccc2)c1C`: the cytotoxicity was 13.3%.

Consider `COc1ccc2c(c1)OC(O)(C(F)(F)F)CC2=O` (stereo unspecified), for which the cytotoxicity was -3.3%.

As for `CCNC(=O)c1cc2c(=O)n3cccc(C)c3nc2n(CCc2ccccc2)c1=N`, the cytotoxicity is 61.3% (active).

With `Cc1nnc(SCC(=O)Nc2ncc(Cc3ccc(F)cc3)s2)n1N`, the cytotoxicity is -7.7%.

In the case of `CC1CC(=O)N(CC(=O)N2CCCC2)c2ccccc2S1` (stereo unspecified), the cytotoxicity is -19.6%.

`COc1ccc(OC)c(NC(=O)C2=C(C)Nc3ncnn3C2c2cccs2)c1` (stereo unspecified): the cytotoxicity was 4.9%.

For the compound `CCc1cc(C(=O)COc2ccccc2F)c(O)cc1O`, the cytotoxicity was 5.5%.

As for `CCOC(=O)c1sc(NC(=O)CSc2nnnn2-c2ccccc2)nc1C`, the cytotoxicity was -4.9%.

Turning to `Cc1ccc2oc3c(c(=O)c2c1)C(c1ccc(F)cc1)N(CCCN1CCOCC1)C3=O` (stereo unspecified), the cytotoxicity was -11.5%.

For `CCn1c2ccccc2c2cc(NC(=O)N3CCOCC3)ccc21`, the cytotoxicity is 6.2%.

As to `COC(=O)Nc1nc2ccc(C(=O)c3ccccc3)cc2[nH]1`, the cytotoxicity is 69.2% (active).

With `CCOC(=O)c1ccc2nc(NC(=O)C(C)C)sc2c1`, the cytotoxicity was -3.3%.

Turning to `CC(=O)CCc1c(C)[nH]c2ccccc2c1=O`, the cytotoxicity was -19.6%.

In the case of `COc1cccc(OCCn2c(C)c(/C=N/n3cnnc3)c3ccccc32)c1`, the cytotoxicity was 75.8% (active).

Take `CCC(=O)OCCn1c(=O)c2cc3c(=O)n(CCOC(=O)CC)c(=O)c3cc2c1=O`: the cytotoxicity was 1.2%.

`Nc1nc(Cl)nc2c1ncn2[C@@H]1O[C@H](CO)[C@@H](O)[C@H]1O`: the cytotoxicity is 8.6%.

As for `Cc1ccc(-c2nsc3c(N4CCN(C(=O)c5ccco5)CC4)ncnc23)cc1`, the cytotoxicity is -21.7%.

As for `Cc1cc(=O)oc2cc(OCC3CC(c4ccc(N(C)C)cc4)=NO3)ccc12` (stereo unspecified), the cytotoxicity was -19%.

In the case of `CC1(C)Cc2c(c(=S)nc(-c3ccccc3)n2CCN2CCOCC2)CO1`, the cytotoxicity was -21.2%.

For `O=C(CN(Cc1ccco1)C(=O)CNS(=O)(=O)c1ccccc1)NCc1ccc(F)cc1`, the cytotoxicity was -1.3%.

Turning to `COc1ccc(S(=O)(=O)N2CCN(S(=O)(=O)c3ccc4c(c3)OCCO4)CC2)cc1C`, the cytotoxicity is -3.8%.

On to `CC1CCCCN1S(=O)(=O)c1ccc(NC(=O)c2cccc(-n3cnnn3)c2)cc1` (stereo unspecified), for which the cytotoxicity is 30%.

As to `CCOc1ccc(NC(=O)c2oc3ccccc3c2NC(=O)C(C)C)cc1`, the cytotoxicity is 11.9%.

As to `CC1CCCN(C(=O)CSc2nnc(-c3cccnc3)n2C2CCCCC2)C1` (stereo unspecified), the cytotoxicity was -23.2%.

`Cn1nnnc1Sc1nc(-c2cccnc2)nc2ccccc12`: the cytotoxicity was 99.3% (active).

For the compound `Cc1cc(Cl)ccc1OCCCC(N)=O`, the cytotoxicity is -4.7%.

`Cc1cccc(S(=O)(=O)Nc2cccc(-c3cn4ccsc4n3)c2)c1`: the cytotoxicity was 36.1%.

As to `Cc1ccc(Oc2ccc(S(=O)(=O)N3CCOCC3)cc2C(N)=O)c(-n2nc3ccccc3n2)c1`, the cytotoxicity was 53.1% (active).

Consider `CN(C)S(=O)(=O)c1cccc(C(=O)OCC(=O)Nc2ccccc2OC(F)F)c1`, for which the cytotoxicity was 0.1%.

As to `CC(=O)c1cnc2cc(-c3ccccc3)nn2c1C`, the cytotoxicity is -20.8%.

Turning to `O=C(CSc1nc2ccccc2c(=O)n1CCC(=O)N1CCCCC1)NCc1ccccc1`, the cytotoxicity was -24.2%.

Consider `O=C(COc1ccc(-c2nnco2)cc1)N1CCN(S(=O)(=O)c2ccccc2)CC1`, for which the cytotoxicity is -13%.

Consider `Cc1cc(C(=O)Nc2c(F)cc(F)cc2Br)no1`, for which the cytotoxicity was 0.9%.

Regarding `CCOc1cc(C(=O)NCCOC)ccc1OC`, the cytotoxicity is -6.6%.

On to `Cc1cc(NS(=O)(=O)c2ccc(NC(=O)c3ccoc3C)cc2)nc(C)n1`, for which the cytotoxicity was 2.9%.

For the compound `O=C(NCC1COCCO1)C1CCN(S(=O)(=O)c2ccccc2)CC1` (stereo unspecified), the cytotoxicity is -6.9%.

Take `CCOc1ccccc1NC(=O)Cn1nnc(C(=O)Nc2ccc(C)cc2)c1N`: the cytotoxicity was -0.5%.

As for `COc1ccc(CNC(=O)c2cc(-c3cccs3)on2)cc1`, the cytotoxicity was 2.4%.

Take `c1ccc(-c2nc(N3CCN(c4ccccc4)CC3)nc(-n3ccnc3)n2)cc1`: the cytotoxicity is 43%.

Turning to `O=C(NC1=NCCS1)Nc1ccccc1`, the cytotoxicity was 1.2%.

With `Cc1noc(C)c1S(=O)(=O)Nc1ccc(C(=O)N2CCN(c3ccc(Cl)cc3)CC2)cc1`, the cytotoxicity was -12.9%.

On to `Cc1ccc(-c2cc(C(=O)N3CCOCC3)c3ccccc3n2)cc1`, for which the cytotoxicity was -8.5%.

`CCCCN1Cc2cc(C(=O)c3cc(F)ccc3O)cnc2NC1=O`: the cytotoxicity is 6.2%.

As for `CCOC(=O)c1[nH]c2ccc(OCC)cc2c1NC(=O)CN1CCN(c2ccccc2)CC1`, the cytotoxicity is 4.4%.

Regarding `CCCc1cc(C(=O)NC2CCCC2)no1`, the cytotoxicity is -4.5%.

Turning to `C(=N\n1cnnc1)/c1cn(-c2cccs2)nc1-c1ccccc1`, the cytotoxicity was -5.7%.

On to `Cc1ccccc1-n1nc2c(c1NC(=O)COc1ccc(Cl)cc1)CS(=O)C2` (stereo unspecified), for which the cytotoxicity is 10%.

Turning to `CCOC(=O)N1CCN(C(=O)c2cccc(OC)c2OC)CC1`, the cytotoxicity is 6.7%.

In the case of `COc1cccc(-c2cc(C(=O)N3CCCc4ccccc43)no2)c1`, the cytotoxicity is -19.5%.

In the case of `CCC(C)N(C(=O)COC(=O)c1cn(CC)c2nc(C)ccc2c1=O)C1CCS(=O)(=O)C1` (stereo unspecified), the cytotoxicity is -10.6%.

`CCn1c(NC2CCCCC2)nc2ccccc21`: the cytotoxicity was 7.5%.

As for `COc1cc(NCCCC(C)N)c2ncccc2c1` (stereo unspecified), the cytotoxicity is -12.1%.

With `COCCn1c(N)c(C(=O)NCc2cccs2)c2nc3ccccc3nc21`, the cytotoxicity was -11.2%.

As for `CC1(C)Cc2c(sc3c2c(=N)n(Cc2ccco2)c(=O)n3Cc2ccc(F)cc2)CO1`, the cytotoxicity is 5.6%.

As for `CCOc1ccc(NS(=O)(=O)c2ccc3c(c2)CCN3C(=O)CCC(=O)O)cc1`, the cytotoxicity was -5.5%.

Turning to `Cc1ccccc1NC(=O)N1CCCC(c2nc(-c3ccc(C(C)C)cc3)no2)C1` (stereo unspecified), the cytotoxicity is 33.3%.

For `Cc1ccccc1S(=O)(=O)Cc1ccc(C(=O)N2CCN(c3ccc(F)cc3)CC2)o1`, the cytotoxicity was -10%.

As to `COC(=O)CSc1nnc(CSc2nc(C)cc(C)n2)n1Cc1ccco1`, the cytotoxicity is -2.1%.

Take `CCCc1cc(C(=O)Cc2ccc(C(=O)OCC)o2)c(O)cc1O`: the cytotoxicity is 24%.

With `c1ccc(Cn2nnc3c(N4CCN(Cc5ccc6c(c5)OCO6)CC4)ncnc32)cc1`, the cytotoxicity was 11.9%.

`OCC1OC(n2nc3ccccc3n2)C(O)C(O)C1O` (stereo unspecified): the cytotoxicity was -4.3%.

For `CCOC(=O)C1CCCN(C(=O)CN2CCN(Cc3ccc(Cl)cc3)C2=O)C1` (stereo unspecified), the cytotoxicity is -28.3%.

Turning to `CCNc1nc(NC(C)C)nc(N(C#N)Cc2ccccc2)n1`, the cytotoxicity is 6.3%.

With `Cc1cccc(N2CCN(C(=O)c3ccc(Cl)c(S(=O)(=O)NCc4ccco4)c3)CC2)c1C`, the cytotoxicity was 65.8% (active).

As for `CC(=NC1CCCC1)c1c(C)[nH]n(-c2nc3ccccc3s2)c1=O`, the cytotoxicity is -9.3%.

For the compound `Oc1ccccc1-c1cc(-c2cccc(F)c2)n[nH]1`, the cytotoxicity was 3.1%.

Consider `COc1ccc(/C=N/n2cc(-c3ccc(OC)cc3)nc2N)cc1`, for which the cytotoxicity was -8.1%.

On to `CCN(C(=O)c1ccc(C(C)(C)C)cc1)c1nnc(Cn2nnc3ccccc32)s1`, for which the cytotoxicity is 81.9% (active).

Consider `CC(=O)C1=C(C)NC(SCC(=O)c2ccccc2)=C(C#N)C1CC(C)C` (stereo unspecified), for which the cytotoxicity is 8.5%.

For the compound `Cc1ccc2cc(CN(Cc3ccc(F)cc3)Cc3nnnn3C3CCCC3)c(=O)[nH]c2c1`, the cytotoxicity is 23.4%.

On to `CCCCN(Cc1ccccc1)c1ncnc2nc[nH]c12`, for which the cytotoxicity is -1%.

In the case of `Cc1nn(C)c(C)c1S(=O)(=O)N1CCCC(C(=O)NCC2COc3ccccc3O2)C1` (stereo unspecified), the cytotoxicity is -4%.

Consider `COC(=O)c1ccccc1NC(=O)CN1CCN(C(=O)c2ccco2)CC1`, for which the cytotoxicity was 4.2%.

As to `Cc1nc(NC2=NCN(C3CCCCC3C)CN2)nc2ccccc12` (stereo unspecified), the cytotoxicity is -2.8%.

Regarding `Cc1ccc2cc(CN(Cc3ccccc3)Cc3nnnn3C3CCCC3)c(=O)[nH]c2c1`, the cytotoxicity was 53.3% (active).

With `O=C(NCc1ccco1)C1CN(S(=O)(=O)c2ccccc2)CCN1S(=O)(=O)c1ccccc1` (stereo unspecified), the cytotoxicity is -23.1%.

Turning to `O=C(CN(Cc1ccco1)C(=O)CNS(=O)(=O)c1ccc(F)cc1)NCc1ccc(F)cc1`, the cytotoxicity was -4%.

On to `CC(=O)N1CCc2cc(S(=O)(=O)CCC(=O)NCc3ccc4c(c3)OCO4)ccc21`, for which the cytotoxicity is -4.4%.

Take `Cc1cc(C(=O)OCC(=O)N2CCN(c3ccccc3)CC2)c2ccccc2n1`: the cytotoxicity is -8.3%.

With `COC(=O)c1sc(NC(=O)COc2ccccc2OC)nc1C`, the cytotoxicity is -3%.

In the case of `CCCn1c(=O)c(C(=O)Nc2nnc(C)s2)c(O)c2ccccc21`, the cytotoxicity is 75.2% (active).

For `N=c1c2c(-c3ccccc3)c(-c3ccccc3)oc2ncn1CCN1CCOCC1`, the cytotoxicity was 29.3%.

For `CC1(C)CC(=O)C=C(Nc2cccc(O)c2)C1`, the cytotoxicity is 1.7%.

On to `Cc1ccc(C(=O)CC(C(=O)O)n2ccc(C)n2)cc1` (stereo unspecified), for which the cytotoxicity is 4%.

Consider `CCN(Cc1ccccc1)S(=O)(=O)c1ccc(C(=O)Nc2nnc(-c3ccccc3OC)o2)cc1`, for which the cytotoxicity was 35.6%.

These data come from PubChem BioAssay AID430 (Sanford-Burnham Center for Chemical Genomics, 2006).
